Results on 20 compounds are retold here after PubChem BioAssay.

The structures appear in SMILES notation. A number with no mark means an inactive call. For some of these results: Entries with a potency or affinity are not part of this list. Active and inactive are the calls of the source. Unless noted, the rule behind the calls is not given here.

The term inhibition denotes the relative decrease from the control value, in per cent.

Test [1] can be described thus: antimalarial activity against Dd2 strain (AID 2302;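 active = growth inhibition above 50% at the single 2 µM test dose, taken to imply half-maximal potency below 2 µM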;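 note: 0% = DMSO untreated growth and 100% = chloroquine plus artemisinin killed control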). Particulars: P. falciparum Dd2 in RBCs, LDH growth readout, 72 h; at 2 µM; hits give high values.
Test [2] in a line: human hepatoma cell viability loss – ATP luminescence, cytotoxicity control for P. falciparum antimalarial project, primary screen (AID 2303;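 active = inhibition above 50%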;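 note: 0% = DMSO wells and 100% = digitonin-killed cells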). Particulars: HepG2 viability, 24-48 h, at 10 µM, hits give high values.
The target in test [3] is L-lactate dehydrogenase (Plasmodium falciparum (isolate CDC / Honduras)) (UniProt Q27743). Briefly: PfLDH activity inhibition – cell lysate, 3D7 strain, counter-screen for P. falciparum growth inhibition project (AID 2304).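 Note: 0% = vehicle and 100% = reference inhibitor.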 Particulars: P. falciparum 3D7 crude extract, LDH APAD/NBT absorbance; at 2 µM; hits give high values. In general terms: A counterscreen serves to expose hits that act by an unwanted route or on another target.
Sequence of L-lactate dehydrogenase (Plasmodium falciparum (isolate CDC / Honduras)) (Q27743 whole entry, looked up): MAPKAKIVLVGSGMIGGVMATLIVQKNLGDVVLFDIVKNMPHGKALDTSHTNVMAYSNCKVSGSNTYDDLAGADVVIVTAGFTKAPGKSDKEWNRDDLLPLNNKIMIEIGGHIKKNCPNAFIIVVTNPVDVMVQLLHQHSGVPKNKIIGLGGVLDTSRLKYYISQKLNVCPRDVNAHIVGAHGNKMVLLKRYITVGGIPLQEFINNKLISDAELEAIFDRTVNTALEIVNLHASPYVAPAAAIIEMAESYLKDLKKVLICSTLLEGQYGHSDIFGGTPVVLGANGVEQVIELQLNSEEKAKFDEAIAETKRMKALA

The nature of test [4]: inhibition of 3D7 malaria parasite growth – strain 3D7 (AID 2306).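 Note: 0% = DMSO wells and 100% = chloroquine plus artemisinin control wells.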 Particulars: P. falciparum 3D7 erythrocytic growth, LDH absorbance, 72 h; at 2 µM; hits give high values.
For test [5], the target named is Calcium-dependent protein kinase 1 (Plasmodium falciparum (isolate 3D7)) (UniProt P62344). Nature of the test: PfCDPK1 kinase inhibitors, biochemical, TCAMS library (AID 1159585; cut-off not given, nearly all actives have IC50 up to about 0.98 µM;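 note: inhibitors leave more ATP so luminescence rises with inhibition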). Particulars: recombinant PfCDPK1, Kinase-Glo ATP depletion luminescence. A general note: Kinase-Glo measures the ATP left after a reaction by luminescence.
Sequence of Calcium-dependent protein kinase 1 (Plasmodium falciparum (isolate 3D7)) (P62344 whole entry, looked up): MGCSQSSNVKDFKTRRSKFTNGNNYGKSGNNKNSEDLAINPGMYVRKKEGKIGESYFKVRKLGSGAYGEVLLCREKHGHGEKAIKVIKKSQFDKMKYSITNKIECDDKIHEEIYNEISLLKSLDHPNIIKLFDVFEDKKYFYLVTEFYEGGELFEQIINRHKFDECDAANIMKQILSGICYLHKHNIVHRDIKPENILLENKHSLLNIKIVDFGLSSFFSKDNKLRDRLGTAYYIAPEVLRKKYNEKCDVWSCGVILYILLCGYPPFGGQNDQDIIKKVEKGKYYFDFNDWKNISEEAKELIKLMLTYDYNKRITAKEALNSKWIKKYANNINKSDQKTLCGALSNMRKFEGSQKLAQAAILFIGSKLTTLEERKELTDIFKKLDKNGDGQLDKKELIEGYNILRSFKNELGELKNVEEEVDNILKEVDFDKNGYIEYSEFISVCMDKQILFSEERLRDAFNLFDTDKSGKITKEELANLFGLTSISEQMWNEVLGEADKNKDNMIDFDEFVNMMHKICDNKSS
For test [6], the target named is Plasmodium falciparum protein kinase 6 (PK6, PF3D7_1337100) (UniProt Q8IDW1). Nature of the test: PfPK6 kinase inhibitors, biochemical, TCAMS library (AID 1159586). Particulars: recombinant PfPK6, Kinase-Glo ATP depletion luminescence.
Sequence of Plasmodium falciparum protein kinase 6 (PK6, PF3D7_1337100) (Q8IDW1 1-305): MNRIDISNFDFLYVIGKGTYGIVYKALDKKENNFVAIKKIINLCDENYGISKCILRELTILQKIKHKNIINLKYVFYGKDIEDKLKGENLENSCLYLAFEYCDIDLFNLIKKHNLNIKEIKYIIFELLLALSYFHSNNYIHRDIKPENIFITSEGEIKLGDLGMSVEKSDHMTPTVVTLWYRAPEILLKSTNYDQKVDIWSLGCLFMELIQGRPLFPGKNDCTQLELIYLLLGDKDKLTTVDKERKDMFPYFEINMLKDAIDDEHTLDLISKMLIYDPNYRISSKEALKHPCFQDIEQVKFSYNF
Test [7] has as its target Protein kinase 7 (PK7), Plasmodium falciparum 3D7 (PF3D7_0213400) (UniProt Q7YTF7). Nature of the test: inhibition of Plasmodium PK7 catalytic activity – biochemical, TCAMS antimalarial set, Kinase-Glo luminescence (AID 1159587). Particulars: recombinant PfPK7, Kinase-Glo ATP depletion luminescence.
Test [8] concerns the target Calcium-dependent protein kinase 4 (Plasmodium falciparum (isolate 3D7)) (UniProt Q8IBS5). Briefly: PfCDPK4 kinase inhibitors, biochemical, TCAMS library (AID 1159588; cut-off not given, nearly all actives have IC50 up to about 0.91 µM). Particulars: recombinant PfCDPK4, Kinase-Glo ATP depletion luminescence.

Sequence of Calcium-dependent protein kinase 4 (Plasmodium falciparum (isolate 3D7)) (Q8IBS5 whole entry, looked up): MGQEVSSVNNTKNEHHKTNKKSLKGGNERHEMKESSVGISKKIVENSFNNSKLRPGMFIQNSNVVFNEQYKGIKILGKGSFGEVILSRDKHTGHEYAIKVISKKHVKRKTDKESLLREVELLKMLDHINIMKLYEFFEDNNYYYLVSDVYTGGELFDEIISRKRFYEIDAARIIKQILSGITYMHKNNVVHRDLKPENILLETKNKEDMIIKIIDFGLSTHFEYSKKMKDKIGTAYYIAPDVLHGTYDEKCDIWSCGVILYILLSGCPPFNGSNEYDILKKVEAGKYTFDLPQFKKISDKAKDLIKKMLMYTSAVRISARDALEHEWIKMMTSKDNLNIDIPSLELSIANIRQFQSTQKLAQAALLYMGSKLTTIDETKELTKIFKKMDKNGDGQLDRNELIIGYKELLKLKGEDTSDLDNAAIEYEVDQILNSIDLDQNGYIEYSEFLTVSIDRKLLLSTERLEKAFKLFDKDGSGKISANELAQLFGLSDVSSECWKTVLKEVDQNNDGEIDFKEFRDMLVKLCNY
Sequence of Protein kinase 7 (PK7), Plasmodium falciparum 3D7 (PF3D7_0213400) (Q7YTF7 1-343): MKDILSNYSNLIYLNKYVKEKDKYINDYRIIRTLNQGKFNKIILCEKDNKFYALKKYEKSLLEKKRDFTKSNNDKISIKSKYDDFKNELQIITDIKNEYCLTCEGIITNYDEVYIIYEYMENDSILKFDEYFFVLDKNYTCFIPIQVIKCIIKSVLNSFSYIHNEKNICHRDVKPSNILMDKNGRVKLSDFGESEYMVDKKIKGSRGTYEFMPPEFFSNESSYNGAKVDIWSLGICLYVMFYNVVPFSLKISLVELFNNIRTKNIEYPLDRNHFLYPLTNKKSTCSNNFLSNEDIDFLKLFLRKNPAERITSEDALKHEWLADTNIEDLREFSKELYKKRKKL

Take `O=C(Nc1cccc(-c2cccc(-c3nc4ccc(F)cc4[nH]3)c2)c1)Nc1ccc(F)c(F)c1F`: the growth inhibition in test [1] and in test [4] was 100% (active) in each case. In addition, the inhibition was 83% (active) in test [2] and 4% in test [3]. For the same compound, the result in test [5], in test [6], in test [7] and in test [8] was inactive.
As for `CCOc1ccc(Cc2c(C)nc3nc(N)nc(N)c3c2C)cc1`, the figures for the growth inhibition in test [1] and in test [4] were 7% and 91% (active), respectively. Also, the inhibition in test [2] is 63% (active); in test [3], 0%. The outcome in test [5], in test [6], in test [7] and in test [8] was inactive.
Regarding `CC(=O)Oc1cc(OCc2ccccc2)c(OC(C)=O)c(OCc2ccccc2)c1`, the values for the growth inhibition in test [1] and in test [4] were 78% (active) and 94% (active), respectively. Moreover, the inhibition was 11% in test [2] and 1% in test [3]. Further, the outcome in test [5], in test [6], in test [7] and in test [8] was inactive.
As for `CCCCCN1CCCC1CNS(=O)(=O)c1cccc(C(=O)Nc2cccc(C(F)(F)F)c2)c1` (stereo not given), the growth inhibition in test [1] was 12%; in test [4], 96% (active). The inhibition in test [2] is 15%; in test [3], 4%. The outcome in test [5], in test [6], in test [7] and in test [8] was inactive.
Consider `CON=Cc1ccn(-c2ccc(O)c3c2C[C@H]2C[C@H]4[C@H](N(C)C)C(=O)C(C(N)=O)=C(O)[C@@]4(O)C(=O)C2=C3O)c1`, for which the figures for the growth inhibition in test [1] and in test [4] were 70% (active) and 96% (active), respectively. For the same compound, the inhibition is 3% in test [2] and -1% in test [3]. The outcome in test [5], in test [6], in test [7] and in test [8] was inactive.
With `CNc1cc(-c2ccc3ccnc(N)c3c2)nc(N)n1`, the figures for the growth inhibition in test [1] and in test [4] were 81% (active) and 100% (active), respectively. The inhibition was 23% in test [2] and -2% in test [3]. The result in test [5], in test [6], in test [7] and in test [8] was inactive.
In the case of `CC(C)c1ccc(C=CC(=O)N2CCC(CCN3CCC(c4c[nH]c5ccccc45)CC3)CC2)cc1`, the growth inhibition in test [1] was 11%; in test [4], 93% (active). In addition, the inhibition is 85% (active) in test [2] and 4% in test [3]. In addition, the outcome in test [5], in test [6], in test [7] and in test [8] was inactive.
With `CCc1ccc(CN2CCC(C(=O)Nc3ccc(-c4nc5ccccc5[nH]4)cc3)CC2)o1`, the growth inhibition in test [1] is 94% (active); in test [4], 99% (active). For the same compound, the inhibition was 29% in test [2] and -4% in test [3]. Further, the result in test [5], in test [6], in test [7] and in test [8] was inactive.
Take `O=C(Nc1ccc2c(c1)OCCO2)c1cc(-c2cccnc2)nc2ccc(Cl)cc12`: the growth inhibition in test [1] was 27%; in test [4] it was 95% (active). In addition, the inhibition in test [2] was 2%; in test [3], -1%. Besides, the outcome in test [5], in test [6], in test [7] and in test [8] was inactive.
Turning to `CCc1cn2c3c(cc(C(=O)N[C@@H](Cc4ccccc4)[C@H](O)CN[C@@H](C)CC)cc13)N(C)S(=O)(=O)CC2`, the growth inhibition was 98% (active) in test [1] and 99% (active) in test [4]. Besides, the inhibition in test [2] is 2%; in test [3], -2%. Also, the outcome in test [5], in test [6], in test [7] and in test [8] was inactive.
On to `COc1ccc2nccc([C@@H](O)CN3CCC(NCc4cc5ccccc5nn4)CC3)c2c1`, for which the values for the growth inhibition in test [1] and in test [4] were 16% and 94% (active), respectively. Also, the inhibition in test [2] is 5%; in test [3] it was -1%. Also, the outcome in test [5], in test [6], in test [7] and in test [8] was inactive.
Take `O=C(Nc1ccc2c(c1)CCC2)N[C@H]1CCN(CCCCCNC(=O)[C@@H]2C[C@H]2c2ccc(Cl)c(Cl)c2)C1`: the growth inhibition in test [1] is -3%; in test [4] it was 86% (active). In addition, the inhibition in test [2] was 37%; in test [3] it was 2%. The outcome in test [5], in test [6], in test [7] and in test [8] was inactive.
Turning to `Nc1ncc(Cc2ccc3c(ccc4ccccc43)c2)c(N)n1`, the growth inhibition in test [1] is 3%; in test [4], 97% (active). Moreover, the results for the inhibition in test [2] and in test [3] were 9% and -5%, respectively. For the same compound, the result in test [5], in test [6], in test [7] and in test [8] was inactive.
As for `Cc1ccnc(Nc2nc(-c3ccccn3)cs2)c1`, the results for the growth inhibition in test [1] and in test [4] were 87% (active) and 100% (active), respectively. Moreover, the inhibition was 45% in test [2] and -4% in test [3]. Besides, the result in test [5], in test [6], in test [7] and in test [8] was inactive.
As to `COc1ccc(-c2cccc(NC(=O)c3ccc(C#N)cc3)c2)cc1CN1CCN(C)CC1`, the growth inhibition in test [1] was 2%; in test [4], 93% (active). Also, the inhibition was 24% in test [2] and -3% in test [3]. Also, the outcome in test [5], in test [6], in test [7] and in test [8] was inactive.
In the case of `O=C(NCCCCCN1CCC(c2c[nH]c3ccccc23)CC1)Nc1cccc(C(F)(F)F)c1`, the growth inhibition was 11% in test [1] and 97% (active) in test [4]. Moreover, the inhibition in test [2] was 51% (active); in test [3], -1%. Besides, the outcome in test [5], in test [6], in test [7] and in test [8] was inactive.
For `c1cc(C2=N[C@H]3CCCC[C@@H]3N2)ccc1OCCCOc1ccc(C2=N[C@@H]3CCCC[C@H]3N2)cc1`, the growth inhibition was 64% (active) in test [1] and 99% (active) in test [4]. Moreover, the inhibition was -7% in test [2] and -3% in test [3]. For the same compound, the outcome in test [5], in test [6], in test [7] and in test [8] was inactive.
For the compound `CCCCCN1CCCC(CNS(=O)(=O)c2cccc(C(=O)Nc3ccc(C(F)(F)F)cc3)c2)C1` (stereo not given), the growth inhibition in test [1] was 2%; in test [4] it was 96% (active). Moreover, the inhibition in test [2] is 27%; in test [3] it was 4%. Moreover, the result in test [5], in test [6], in test [7] and in test [8] was inactive.
For the compound `O=C(Nc1cccc(CN2CCN(C(=O)c3ccccc3)CC2)c1)c1cccs1`, the growth inhibition in test [1] is 97% (active); in test [4] it was 95% (active). The results for the inhibition in test [2] and in test [3] were 15% and 1%, respectively. For the same compound, the outcome in test [5], in test [6], in test [7] and in test [8] was inactive.
`Cc1cccc2[nH]c(-c3ccc(-c4cccc(CNCc5ccc(CN)cc5)c4)s3)nc12`: the growth inhibition in test [1] was 48%; in test [4], 99% (active). Also, the inhibition was 11% in test [2] and -2% in test [3]. For the same compound, the outcome in test [5], in test [6], in test [7] and in test [8] was inactive.
